Source: PubChem
POLI inh: DNA polymerase iota (human) inhibition | Q9UNA4 | Pol iota fluorescent replication assay, 10 min | Potency, µM (titrated, usually from 115 µM), without a hit: top-dose activity, negative = inhibition, most hits filed as inhibitors | actives 1% (n = 390,000) | AID 588590
Target sequence (Q9UNA4 whole entry, looked up): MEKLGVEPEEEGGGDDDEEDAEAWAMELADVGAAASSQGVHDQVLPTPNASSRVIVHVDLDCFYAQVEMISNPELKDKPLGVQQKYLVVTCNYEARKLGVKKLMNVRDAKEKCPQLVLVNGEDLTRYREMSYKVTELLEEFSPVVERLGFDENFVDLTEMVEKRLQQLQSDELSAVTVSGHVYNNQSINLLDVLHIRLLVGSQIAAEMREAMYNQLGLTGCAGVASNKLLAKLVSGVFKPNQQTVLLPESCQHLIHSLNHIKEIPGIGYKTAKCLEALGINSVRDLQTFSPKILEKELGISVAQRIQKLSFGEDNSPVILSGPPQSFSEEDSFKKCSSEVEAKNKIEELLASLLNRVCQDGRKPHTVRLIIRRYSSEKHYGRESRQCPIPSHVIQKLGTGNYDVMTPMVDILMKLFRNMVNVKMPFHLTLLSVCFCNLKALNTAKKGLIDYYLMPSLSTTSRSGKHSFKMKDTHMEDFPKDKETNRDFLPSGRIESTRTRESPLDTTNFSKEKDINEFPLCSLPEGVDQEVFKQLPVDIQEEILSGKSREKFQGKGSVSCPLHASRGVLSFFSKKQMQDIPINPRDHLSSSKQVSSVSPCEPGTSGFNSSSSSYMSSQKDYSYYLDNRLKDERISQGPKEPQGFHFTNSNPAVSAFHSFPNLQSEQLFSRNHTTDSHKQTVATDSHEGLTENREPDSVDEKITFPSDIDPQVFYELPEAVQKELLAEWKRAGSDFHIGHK
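Fluorescent replication assay read twice, at 0 min and 10 min after adding 50 nM (final) substrate. Enzyme (10 nM) and compounds were first incubated 15 min at room temperature; enzyme-free buffer wells were negative controls.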
POLK inh: inhibitors of human DNA polymerase kappa | purified Pol kappa, fluorescent DNA synthesis assay, 10 min | Potency, µM (series often up to 107 µM), for the others: at the top dose activity, negative = inhibition, hits mostly inhibitors | Q9UBT6 | actives 0.53% (n = 400,000); note: % is set by controls: 0 for no effect and ±100 for the full control effect
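Enzyme at 10 nM met test compounds for 15 min at room temperature. Substrate addition (50 nM final) began the reaction, which was monitored by fluorescence at 0 and 10 min.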
Pol beta inh: DNA polymerase beta (human) inhibition; P06746; Pol beta primer extension/strand displacement, fluorescence kinetic; Potency, µM (doses to about 114 µM), for inactives: at the highest dose activity change, negative = inhibition, actives largely listed as inhibitors; actives 1.3% (n = 340,000); AID 485314; note: % is set by controls: 0 for no effect and ±100 for the full control effect
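Kinetic readout of DNA synthesis with strand displacement by Pol beta. Compound and 10 nM enzyme sit 15 min at room temperature; 50 nM substrate starts the reaction, read immediately and at 10 min.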
POLH inh: DNA polymerase eta (human) inhibition. AID 588591. Q9Y253. recombinant Pol eta, fluorescent DNA replication assay. actives 1.2% (n = 390,000). Potency, µM (series often up to 114 µM), inactives show at the top dose activity change, negative = inhibition, most hits filed as inhibitors; note: % is set by controls: 0 for no effect and ±100 for the full control effect
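Pol eta at 10 nM preincubated with compounds 15 min at room temperature; reaction started with fluorescent substrate (50 nM final) and read kinetically at 0 and 10 min.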
WRN helicase inh: blocks human WRN helicase | Q14191 | AID 651768 | WRN helicase unwinding, fluorescent forked duplex, kinetic | Potency, µM (doses to about 114 µM), for inactives: at the top dose activity change, negative = inhibition, usual class: inhibitors | actives 0.46% (n = 360,000); note: % is set by controls: 0 for no effect and ±100 for the full control effect; nearly all actives have a fitted effect of over 55% in size
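Primary qHTS, 1536-well format. 20 nM WRN + compound, 15 min RT; start with 100 nM forked fluorophore/quencher duplex, 2 mM ATP (final); kinetic read ex 525/em 598 nm.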
Active calls of the source: *; ? = inconclusive; · = not tested or not shown; [ ] = remark or other dose. An excerpt weighted towards active compounds, which were near 2.3% of everything screened. Calls come from the whole dose curve; as a rule, active = well fitted curve in the direction sought with a large enough effect; inconclusive = small, poorly fitted or top-dose-only effect, or another doubt; inactive = no such curve, though single readings can be large; an effect the other way counts as inactive or inconclusive. Potency is the fitted concentration of half-maximal effect.

SMILES	POLI inh	POLK inh	Pol beta inh	POLH inh	WRN helicase inh
COC(=O)c1c(C)oc2ccc(N(C(=O)Oc3ccccc3)S(=O)(=O)c3ccc(Cl)c([N+](=O)[O-])c3)cc12	45µM*	-21%	22µM*	?	-13%
CCN(CC)S(=O)(=O)c1ccc2c(c1)c(=O)c(C(=O)NCc1ccccc1Cl)cn2C	-40%	-2%	?	5%	·
CCCC(=O)Nc1ccc(C(=O)NNC(=O)COc2ccc(Br)c(C)c2)cc1	-25%	-2%	50µM*	?	-9%
CC(C)N1C(=O)S/C(=C/c2ccccc2OCc2ccc(C(=O)O)cc2)C1=O	?	?	1%	89µM*	-13%
CC(C)Cn1c(=O)c2sccc2n2c(CCCC(=O)Nc3ccc(Cl)cc3)nnc12	12%	2%	0%	-10%	·
Cc1cc(C)c(NC(=O)CN(c2ccccc2)S(=O)(=O)N(C)C)c(C)c1	89µM*	?	35µM*	?	-13%[57.1 µM]
COc1cc(C2C(C#N)=C(N)Oc3n[nH]c(C)c32)ccc1OC(=O)c1ccccc1 (centres undefined)	-8%	-3%	-23%	-12%	-28%
Cc1sc2nc(CSC(C)C(=O)Nc3ccccn3)[nH]c(=O)c2c1C (centres undefined)	-15%	-16%	·	71µM*	-8%
NC(=O)CC(NC(=O)Cc1cccc2ccccc12)c1ccc(NC2CCN(Cc3ccccc3)CC2)c([N+](=O)[O-])c1 (centres undefined)	-28%	-7%	50µM*	-3%	-13%
COC(=O)[C@H](CCSC)NC(=O)c1ccc(NC[C@@H](N)CS)cc1-c1ccccc1	·	15%[60.1 µM]	·	·	·
O=C(/C=C/c1ccco1)Nc1ccc2nc3n(c(=O)c2c1)CCCC3	71µM*	-7%	-21%	16%	-9%[11.6 µM]
COc1ccc(C(=O)C[n+]2ccccc2Cl)cc1	-20%	11%	·	·	·
Brc1ccc(/C=C2\C=Cc3ccccc32)cc1	25%	-17%	·	·	·
N#Cc1cccc(NC(=O)CSc2sc3c(O)cc(=O)[nH]c3c2C#N)c1	?	?	?	50µM*	?
Cc1cc(NS(=O)(=O)c2ccc(NC(=O)CCCOc3ccccc3C)cc2)nc(C)n1	10µM*	-21%	-13%	79µM*	?
O=C(O)c1ccc2ncsc2c1	4µM*	-14%	8%	-20%	?
CC(=O)c1cccc(NC(=O)COc2ccccc2C(=O)Nc2ccccc2)c1	44%	-28%	·	·	·
Cc1nc2sc(C(=O)Nc3ccc(F)cc3)c(N)c2c(-c2ccc(Br)cc2)c1C(=O)Nc1ccc(Cl)cc1	-24%	9%	17%	2%	·
CCC(C(=O)OCC(=O)c1ccc(OC)cc1OC)c1ccccc1 (centres undefined)	?	-41%	·	32µM*	-24%
COc1cc(/C=N\NC(=O)c2ccc(C)nc2)ccc1OC(=O)c1ccc2c(c1)OCO2	-12%	3%	20µM*	?	-15%
O=C(O[C@H]1[C@H](Cc2ccccc2)NS(=O)(=O)[C@H]2C[C@@H]3C=C[C@]12O3)c1ccccc1Br	15%	-3%	·	·	·
O=c1cc(-c2ccc(O)c(O)c2)oc2cc(O[C@@H]3O[C@H](CO)[C@@H](O)[C@H](O)[C@H]3O)cc(O)c12	6.3µM*	2.5µM*	·	8.9µM*	?
COc1ccc(OC)c(NC(=O)c2cc3cc4ccc(C)cc4nc3s2)c1	21%	-24%	-1%	-27%	·
COc1cc(/C=C/C(=O)OCC(=O)NCc2ccco2)ccc1OC(F)F	22%	-7%	17%	-15%	-16%
C#CCOCCOCCOCCNc1nc(N2CCN(C(=O)CCCCCCCCCCNC(=O)[C@H](CCCCN)n3cc(C[C@@H](C)CC)nn3)CC2)nc(N2CCN(C(=O)CCCCCCCCCCNC(=O)[C@H](CCCN=C(N)N)n3cc(C[C@@H](C)CC)nn3)CC2)n1	-21%	-9%	·	28µM*	32µM*
SMILES	POLI inh	POLK inh	Pol beta inh	POLH inh	WRN helicase inh
Cc1cc(C(=O)CSc2nnc(-c3ccco3)o2)c(C)n1C	35µM*	?	·	-6%	-4%[11.6 µM]
COc1ccccc1N1CCN(C(CNC(=O)C(=O)NCCc2ccccc2)c2cccnc2)CC1 (centres undefined)	21%	-9%	?	-18%	·
O=Cc1ccc(N2CCOCC2)cc1	33%	-2%	·	·	·
CCOCCSc1c(C)cnc2c1c(=O)n(C)c(=O)n2C	31%	-7%[60.1 µM]	6%	-5%	·
CCOc1ccccc1CNc1ccc(O)cc1	7.1µM*	-15%	3%	50µM*	-23%
CC1CCN(C(=O)CSc2c(C(C)C)cnc3c2c(=O)n(C)c(=O)n3C)CC1	-17%	-15%[60.1 µM]	5%	-12%	·
CC1(C)OB(c2cnc(C#N)nc2)OC1(C)C	-21%	-8%	·	·	·
CC(/C=N/NC(=O)c1ccc2nc(C)[nH]c2c1)=C\c1ccccc1	-5%	-1%	28µM*	?	-33%[57.1 µM]
CCCc1cc2c(=O)c(-c3nc4ccccc4s3)c(COCC(=O)O)oc2cc1O	?	-22%	-27%	79µM*	-23%
CCc1ccc(C2=C(C)C(N3CCC(C(=O)Nc4ccc(F)cc4)CC3)=NS2(=O)=O)cc1	?	-11%	22µM*	·	·
O=C(CSc1nc2c(cnn2-c2ccccc2)c(=O)[nH]1)N1CCCCC1	30%	-3%	24%	-19%	-16%
Cc1cc2c(c(=O)o1)C(c1ccc([N+](=O)[O-])o1)C(C#N)=C(N)O2 (centres undefined)	20µM*	79µM*	?	-3%	?
CCC[C@@H]1CC2=CC(=O)CC[C@]2(C)[C@H]2CC[C@@]3(C)[C@@H](CC[C@@]34CCC(=O)O4)[C@H]12	·	-6%[60.1 µM]	·	·	·
COc1cc2c(cc1O)CCN[C@@]21CS[C@H]2c3c(OC(C)=O)c(C)c4c(c3C(COC1=O)N1C2C2c3c(cc(C)c(OC)c3O)CC([C@@H]1O)N2C)OCO4 (some centres undefined)	·	-19%[19.4 µM]	·	·	·
